Data from PubChem BioAssay (NCI).
About 79,000 compounds went through this panel and 15% of them were active in at least one assay; those are over-represented in the sample as a whole. Calls of active or inactive are those of the source. Rule as the data show it: active = growth inhibition above about 70%; inactive = the rest.

How the values were obtained:
[1] = NCI Yeast Anticancer Drug Screen. Data for the rad52 strain (AID 147);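 also: 0% = growth of vehicle-treated control cultures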; conditions: S. cerevisiae rad52 mutant growth inhibition, active compounds read high
How it was run: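 Compounds are applied to a genetically defined yeast strain lacking normal DNA damage repair, and inhibition of growth is expressed relative to cultures given vehicle only.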

[2] = NCI Yeast Anticancer Drug Screen. Data for the wt1 strain (AID 149);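 also: 0% = growth of vehicle-treated wt1 cultures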; conditions: S. cerevisiae wt1 strain (SPY 50644) growth inhibition, active compounds read high
How it was run: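 Compounds are added to wt1 yeast cultures. Growth is then measured. Inhibition is expressed relative to vehicle-treated controls.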

[3] = NCI Yeast Anticancer Drug Screen. Data for the rad50EPP+ strain (AID 151);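 also: 0% = growth of vehicle-treated control cultures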; conditions: S. cerevisiae rad50 mutant strain, active compounds read high
How it was run: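 Compounds were applied to the rad50EPP+ yeast strain, which bears a defined DNA repair alteration, and growth inhibition was determined relative to vehicle-treated cultures.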

[4] = NCI Yeast Anticancer Drug Screen. Data for the mgt1 strain (AID 153); conditions: S. cerevisiae mgt1 mutant growth inhibition, active compounds read high
How it was run: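 Strain: mgt1 yeast, one of a set carrying defined DNA damage repair or cell cycle control alterations. Compound-treated growth compared with vehicle.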

[5] = NCI Yeast Anticancer Drug Screen. Data for the rad50 strain (AID 155);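 also: 0% = growth of vehicle-only cultures of the same strain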; conditions: S. cerevisiae rad50 strain growth inhibition, active compounds read high
How it was run: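 Inhibition values express reduced yeast growth in compound-treated cultures relative to vehicle-treated controls.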

[6] = NCI Yeast Anticancer Drug Screen. Data for the mec2-1 strain (AID 157); conditions: S. cerevisiae mec2-1 strain, active compounds read high
How it was run: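 Strain: mec2-1 (DNA repair/cell cycle alteration). Compound exposure, then growth measured; inhibition expressed relative to vehicle.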

[7] = NCI Yeast Anticancer Drug Screen. Data for the rad14 strain (AID 159);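 also: 0% = growth of vehicle-treated control cultures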; conditions: S. cerevisiae rad14 strain growth inhibition, active compounds read high
How it was run: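 A mutant yeast strain defective in DNA damage repair is treated with compound; inhibition of its growth is scored against untreated, vehicle-exposed cultures.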

[8] = NCI Yeast Anticancer Drug Screen. Data for the sgs1 mgt1 strain (AID 161);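 also: 0% = growth of cultures given vehicle only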; conditions: S. cerevisiae sgs1 mgt1 strain, active compounds read high
How it was run: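 Genetically altered yeast, compound exposure, growth inhibition relative to vehicle.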

[9] = NCI Yeast Anticancer Drug Screen. Data for the CLN2oe strain (AID 163);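 also: 0% = growth of vehicle-only control cultures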; conditions: S. cerevisiae CLN2oe strain, active compounds read high
How it was run: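 Growth of a genetically modified yeast strain is measured after compound exposure and compared with cultures given vehicle alone.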

[10] = NCI Yeast Anticancer Drug Screen. Data for the cln2 rad14 strain (AID 165);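 also: 0% = growth equal to vehicle treated cultures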; conditions: S. cerevisiae cln2 rad14 strain, active compounds read high
How it was run: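 Compounds are applied to the cln2 rad14 yeast strain, and growth is then compared with that of vehicle-treated cultures to give inhibition.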

[11] = NCI Yeast Anticancer Drug Screen. Data for the bub3 strain (AID 167); conditions: S. cerevisiae bub3 mutant strain, active compounds read high
How it was run: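 Steps: expose the mutant yeast strain to compound; grow alongside vehicle-treated cultures; measure growth; express inhibition against the vehicle cultures.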

[12] = NCI Yeast Anticancer Drug Screen. Data for the wt2 strain (AID 169);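 also: 0% = growth of vehicle-treated yeast cultures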; conditions: S. cerevisiae wt2 strain growth inhibition, active compounds read high
How it was run: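 This strain belongs to a panel of yeast strains with defined genetic alterations in DNA damage repair or cell cycle control. Compounds are applied, and growth inhibition is measured against vehicle-treated cultures.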

[13] = NCI Yeast Anticancer Drug Screen. Data for the mlh1 strain (AID 171);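 also: 0% = growth of vehicle-treated control cultures of the same strain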; conditions: S. cerevisiae mlh1 strain growth inhibition, active compounds read high
How it was run: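 Growth of the mutant yeast strain after compound exposure, expressed as inhibition relative to vehicle-only controls.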

[14] = NCI Yeast Anticancer Drug Screen. Data for the sgs1 strain (AID 173);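 also: 0% = growth of vehicle-only control cultures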; conditions: S. cerevisiae sgs1 mutant, active compounds read high
How it was run: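 Growth of a yeast strain bearing a defined genetic alteration is measured after compound treatment. Inhibition is expressed relative to vehicle-only controls.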

[15] = NCI Yeast Anticancer Drug Screen. Data for the mlh1 rad18 strain (AID 175); conditions: S. cerevisiae mlh1 rad18 strain growth inhibition, active compounds read high
How it was run: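 Read-out is yeast growth inhibition, calculated against vehicle-only controls. The compound was applied to a strain engineered with DNA damage repair alterations.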

[16] = at 5.0 µM (retest, dose inferred, filed as 0.5)
[17] = at 50.0 µM (retest, dose inferred, filed as 5.0)

Measured: growth inhibition

CC(=O)OCCOCNC(=S)N/N=C(\C)c1cnccn1
inactive: [1]; at 1.2 µM -27% | [1]; at 3.7 µM -41% | [1]; at 11.0 µM -19% | [1]; at 33.0 µM 20% | [2]; at 1.2 µM -14% | [2]; at 3.7 µM -11% | [2]; at 11.0 µM 5% | [2]; at 33.0 µM 28% | [2]; at 100.0 µM 69% | [3]; at 1.2 µM 9% | [3]; at 3.7 µM 9% | [3]; at 11.0 µM -9% | [3]; at 33.0 µM 0% | [3]; at 100.0 µM -4% | [4]; at 1.2 µM 8% | [4]; at 3.7 µM 9% | [4]; at 11.0 µM 29% | [4]; at 33.0 µM 53% | [5]; at 1.2 µM 13% | [5]; at 3.7 µM -1% | [5]; [16] -25% | [5]; at 11.0 µM 15% | [5]; at 33.0 µM 46% | [5]; [17] 45% | [6]; at 1.2 µM -17% | [6]; at 3.7 µM -17% | [6]; [16] -59% | [6]; at 11.0 µM -2% | [6]; at 33.0 µM 27% | [6]; [17] 44% | [6]; at 50.0 µM 59.7% | [7]; at 1.2 µM -8% | [7]; at 3.7 µM -12% | [7]; at 11.0 µM 5% | [7]; at 33.0 µM 46% | [8]; [16] -15% | [8]; [17] 43% | [9]; at 1.2 µM 8% | [9]; at 3.7 µM 2% | [9]; at 11.0 µM 12% | [9]; at 33.0 µM 21% | [10]; [16] -9% | [10]; [17] 45% | [10]; at 50.0 µM 60.8% | [11]; at 1.2 µM -18% | [11]; at 3.7 µM 17% | [11]; [16] -5% | [11]; at 11.0 µM 24% | [11]; at 33.0 µM 51% | [11]; [17] 67% | [12]; at 1.2 µM -23% | [12]; at 3.7 µM -24% | [12]; at 11.0 µM 6% | [12]; at 33.0 µM 25% | [13]; at 1.2 µM -1% | [13]; at 3.7 µM -4% | [13]; at 11.0 µM 15% | [13]; at 33.0 µM 49% | [14]; at 1.2 µM -23% | [14]; at 3.7 µM -15% | [14]; at 11.0 µM 0% | [14]; at 33.0 µM 41% | [15]; [16] -29% | [15]; [17] -7% | [15]; at 50.0 µM 62.4%
active: [1]; at 100.0 µM 77% | [4]; at 100.0 µM 82% | [5]; at 50.0 µM 73.4% | [5]; at 100.0 µM 85% | [6]; at 100.0 µM 75% | [7]; at 100.0 µM 84% | [8]; at 50.0 µM 72.7% | [9]; at 100.0 µM 82% | [11]; at 50.0 µM 75.3% | [11]; at 100.0 µM 84% | [12]; at 100.0 µM 74% | [13]; at 100.0 µM 80% | [14]; at 100.0 µM 80%
